# Results reported in PubChem BioAssay (NCI).
# The panel holds about 83,000 compounds, 20% with a hit somewhere; the sample as a whole holds those more often.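 48-hour exposure, single concentration, 96-well plates; percent growth endpoint where 0 means no net growth. Active: below 10.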 Unmarked numbers belong to inactive results. The source made the active and inactive calls.
# Legend:
# Assay in all cases: NCI-60 one-dose screen, 48 h (100 = growth as untreated, 0 = no growth, -100 = all killed)
# Conditions in all cases: 10 µM unless noted
# T-47D breast = test system: T-47D breast
# BT-549 breast = test system: BT-549 breast
# MDA-MB-435 melanoma = test system: MDA-MB-435 melanoma
# SW-620 colon = test system: SW-620 colon
# MCF7 breast = test system: MCF7 breast
# HCT-116 colon = test system: HCT-116 colon
# HCC-2998 colon = test system: HCC-2998 colon
# KM12 colon = test system: KM12 colon
SMILES,growth (T-47D breast),growth (BT-549 breast),growth (MDA-MB-435 melanoma),growth (SW-620 colon),growth (MCF7 breast),growth (HCT-116 colon),growth (HCC-2998 colon),growth (KM12 colon)
CC1=CC(=O)N(c2cccc3c(N4C(=O)C=C(C)C4=O)cccc23)C1=O,30.1%,99.7%,80.6%,14.3%,57.7%,17.8%,105%,106%
Cc1ccncc1C(=O)O,107%,99.8%,101%,97.3%,101%,107%,116%,98.6%
COc1ccc(/C(=C\c2ccc3c(c2)OCO3)C(=O)Nc2nc3ccccc3s2)cc1OC,92.3%,88.7%,95.7%,102%,89.5%,73.6%,102%,85.4%
COc1ccc2c(c1)c(-c1nc(-c3cn(C)c4ncccc34)cs1)cn2CCCN1CCCCC1,64%,80.5%,26%,-22.9% (active),34%,-93.2% (active),102%,57.4%
OCC1OC(n2cnc3c(Cl)ncnc32)CC1O (stereo not drawn),92.1%,114%,104%,98.7%,95.2%,94.1%,108%,107%
CC(C)(C)c1nc(-c2ccc(O)c(O)c2)cs1,61.6%,63.3%,36.6%,28.6%,83%,48.8%,86.1%,76.7%
CCCC1CCCCN1C(=O)OCC(C)C (stereo not drawn),104%,114%,100%,98.4%,100%,103%,125%,105%
COc1ccc2c(c1)C/C(=C\c1cc(-c3cc(OC)c(OC)c(OC)c3)n[nH]1)C2=O,73.4%,85.2%,91.5%,91.1%,56.3%,81.9%,102%,85%
COc1cccc(-c2nn(-c3ccccc3)cc2-c2ccnc(NCCCNS(=O)(=O)c3ccc(C(F)(F)F)cc3)c2)c1,-2.76% (active),36.6%,27.1%,47.7%,16.9%,22.9%,20%,23.8%
CNC(=O)c1cc(Oc2ccc3nc(NC(=O)Nc4ccc(Cl)cc4)sc3c2)ccn1,44%,102%,64.1%,101%,69.5%,47.3%,86.5%,70%
COc1ccc2c(c1)C/C(=C\c1cc(-c3ccc4c(c3)OCO4)n[nH]1)C2=O,23%,93.9%,93%,96.6%,34.8%,93.3%,105%,85.7%
CC1(C)CC[C@]2(CO)CC[C@]3(C)C(=CC[C@@H]4[C@@]5(C)CC[C@H](NCO)C(C)(C)[C@@H]5CC[C@]43C)[C@@H]2C1,4.47% (active),59.1%,-5.37% (active),-71.9% (active),-26.3% (active),-78.2% (active),6.82% (active),-80.7% (active)
COc1ccc(/C=C(\C#N)c2cc3ccccc3n2C(C)=O)cc1,78.5%,82.6%,9.69% (active),59.5%,53.7%,81.1%,81.2%,57.1%
C=C(C)[C@@H]1CC[C@]2(C(=O)O)CC[C@]3(C)[C@H](CC[C@@H]4[C@@]5(C)C/C(=C/c6cccc(I)c6)C(=O)C(C)(C)[C@@H]5CC[C@]43C)[C@@H]12,4.75% (active),35.3%,32.1%,17.9%,19.6%,5.1% (active),28.8%,15.1%
COC(=O)[C@]12CC[C@@H](C)[C@H](C)[C@@H]1C1=CC(=O)[C@@H]3[C@@]4(C)C[C@@H](O)[C@H](O)[C@@]5(C)COC(=C45)C[C@@]3(C)[C@]1(C)CC2,51.2%,53.9%,-11.3% (active),33.3%,28.5%,53.2%,69.2%,34.6%
CN1CCN(CCOc2ccc(-c3cnc4c(-c5ccccc5F)cnn4c3)cc2)CC1,23%,69.9%,-29.2% (active),-73.8% (active),19.2%,3.73% (active),22.4%,9.44% (active)

SMILES,growth (T-47D breast),growth (BT-549 breast),growth (MDA-MB-435 melanoma),growth (SW-620 colon),growth (MCF7 breast),growth (HCT-116 colon),growth (HCC-2998 colon),growth (KM12 colon)
CC(C)(C)n1cc(-c2ccnc(NCCCNS(=O)(=O)c3ccc(Cl)cc3)c2)c(-c2cccc(F)c2)n1,46.5%,74.7%,85.6%,70.2%,60.5%,51.9%,63.4%,60.5%
CSc1ccc(N(C)c2nc(C)nc3c2CCC3)cc1,64.5%,23.6%,-12.8% (active),28.1%,16%,0.112% (active),8.45% (active),8.57% (active)
Oc1cc(/C=C/c2nc(N3CCOCC3)c3cc(Cl)c(Cl)cc3n2)cc(O)c1O,94.9%,95.5%,106%,107%,106%,104%,104%,111%
CC1(C)C=CC[C@]2(C)[C@H]3CC[C@@H]4[C@H]5[C@H](C(=O)/C=C/c6cccnc6)CC[C@]5(CO)CC[C@@]4(C)[C@]3(C)CC[C@@H]12,-74.5% (active),-81% (active),-57.1% (active),-59% (active),-21.8% (active),-88.6% (active),-66.8% (active),-80.7% (active)
N#CCCCCCn1c2ccccc2c2c3c(c4c5ccccc5n(CCCCCC#N)c4c21)C(=O)N(O)C3=O,75.7%,75%,91.3%,106%,72.2%,71.3%,80.8%,71.8%
N#C/C(=C\c1ccc(-c2ccccc2)o1)c1nc(-c2ccco2)cs1,-26% (active),94.6%,99.2%,99.2%,17.6%,87%,32.1%,48.1%
CN(C)CCCC1(c2ccc(F)cc2)OCc2cc(-c3ccc(C(F)(F)F)nc3)ccc21 (stereo not drawn),66.5%,94.7%,67.9%,83.5%,56.7%,58.4%,31.8%,80.2%
COc1ccc(-c2nc(SCC(=O)Nc3ccc(C(C)=O)cc3)[nH]c(=O)c2C#N)cc1,89.4%,82.2%,111%,112%,97.5%,76.3%,105%,101%
COC(=O)C(Cc1ccccc1)n1cc(COc2nc(Cl)nc(Nc3ccc(Cl)cc3)n2)nn1 (stereo not drawn),78.9%,99.6%,105%,99.8%,78.1%,100%,101%,96.5%
Cc1cccc(C)c1NC(=O)CSC(=S)N1CCN(CCOCCO)CC1,103%,102%,108%,104%,98.1%,108%,97.6%,98.5%
NNC(=O)c1nc2ccccc2[nH]1,89.8%,95.4%,109%,105%,104%,91.3%,104%,102%
CC(=O)O[C@@H]1CCN2C(=O)N(C)c3ccccc3[C@@H]2C1,92.8%,108%,107%,113%,94.6%,102%,104%,116%
COc1cc(NC(C)CN(CC(C)C)C(C)C)c2ncccc2c1 (stereo not drawn),31%,108%,114%,92.9%,43%,88.6%,103%,93.2%
c1csc(-c2nc(-c3cc4ccccc4c(N4CCOCC4)n3)cs2)c1,71.2%,103%,38%,97.2%,80.5%,100%,103%,99.7%
N=C(N)N=Nc1ccc(O)cc1,98.8% [100 µM],19.3% [100 µM],80.4% [100 µM],58.9% [100 µM],9.71% [100 µM] (active),48% [100 µM],54.6% [100 µM],89.7% [100 µM]
